Screening data as filed in PubChem BioAssay.
HIF-2a inh – HIF-2a reporter inhibitors, primary screen, luminescence, 786-0 RCC cells; 786-0 RCC cells HIF-2a reporter, luciferase luminescence, overnight; inhibition, % at 18.8 µM; actives 0.72% (n = 360,000);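 active means inhibition of the luminescence signal of 40% or more relative to plate controls, in a single-dose primary screen at 18.75 µM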
CF NFkB inh – inhibitors of PAF-induced NF-kB signaling, primary screen, cell-based, GFP fluorescence, uHTS | KKLEB NF-kB-GFP reporter, GFP fluorescence overnight | actives 0.86% (n = 360,000) | inhibition, % at 5 µM;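 active means at least 50% inhibition at 5 µM, scaled per plate between neutral and stimulator controls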;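 further: PAF is a Pseudomonas aeruginosa culture filtrate used as stimulus; plate controls were PAF-stimulated DMSO wells for no effect and unstimulated DMSO wells for full effect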
Peg3 prom inh-1 – Peg3 promoter-driven luciferase inhibitors, primary screen, cell-based, HeLa, luciferase luminescence; inhibition, % at 20 µM; actives 1.7% (n = 360,000); HeLa PEG-Prom luciferase reporter, overnight; AID 588405, 2011;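 active means inhibition of at least 50% at 20 µM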
KKLEB tox – cytotoxicity in KKLEB CF airway cells, primary screen, cytotoxicity control for CF NF-kB inhibitor project, cell-based, uHTS, fluorescence assay plates | KKLEB CF airway cells viability, ATPlite luminescence, overnight; stronger effect = lower value; cells stimulated with P. aeruginosa culture filtrate | activity change (cytotoxicity), % at 5 µM | actives 0.36% (n = 360,000);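 active means corrected activity change at or below -50% at 5 µM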
TWEAK Fn14 block – inhibitors of TWEAK-Fn14 signaling, primary screen, luciferase reporter cells, uHTS; TWEAK-stimulated Fn14 reporter cells, luciferase luminescence, 8 h; inhibition, % at 10 µM; actives 2% (n = 360,000); in the data active means inhibition above about 50%
TROY signal inh – inhibitors of TROY-driven NF-kB signaling, primary screen, Q293 LMP1-TROYcd cells, NF-kB luciferase, uHTS; actives 0.98% (n = 360,000); AID 1347056, 2019; inhibition, % at 10 µM; Q293 LMP1-TROYcd NF-kB luciferase reporter, 4 h;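 active means compounds whose plate-normalised and pattern-corrected inhibition of the luciferase reporter signal at the single screening dose is 50% or more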
Peg3 prom inh-2 – Peg3 promoter reporter inhibitors, retest, confirmation, cell-based, HeLa, luciferase reporter, single concentration | inhibition, % at 20 µM | shares compounds with Peg3 prom inh-1 | actives 84% (n = 1,300) | HeLa PEG-Prom luciferase reporter, luminescence, overnight;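 active means at 20 µM dose, 40% or more inhibition averaged across four replicates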
Active calls of the source: *; · = no result shown. Compounds with a hit are over-represented: about 4% of the library has one in this group of screens.

SMILES	HIF-2a inh	CF NFkB inh	Peg3 prom inh-1	KKLEB tox	TWEAK Fn14 block	TROY signal inh	Peg3 prom inh-2
CC(C)OCC(O)CN1CCN(CCN2C(=O)c3cccc4cccc(c34)C2=O)CC1 (configuration not stated)	1	11	10	-17	-15	-19	·
CCc1cccc(NC(=O)c2cccc3c2C(=O)N(CC2CCCO2)C3)c1 (configuration not stated)	-56	-19	5	-6	6	-9	·
CN(CCOc1ccc(Cl)cc1)C(=O)c1cc(-c2ccco2)nc2ccccc12	2	-10	64*	-9	28	8	79*
COc1ccc(C2NC3=C(CCC3)C3(C#N)C4(N=C(N)C23C#N)OCCO4)cc1 (configuration not stated)	38	-19	67*	9	24	12	30
CC(=O)OC1(C(C)=O)CCC2C3CC(C(F)(F)F)C4=CC(=O)CCC4(C)C3CCC21C (configuration not stated)	5	19	-29	-5	-7	-9	·
C/C(=N\NC(=O)c1cc(C2CC2)nc2ccccc12)c1ccc(O)cc1O	8	-20	56*	-8	17	4	65*
CCN(CC)C(=O)CSc1nnc(-c2ccc(F)cc2)n1N	-14	13	-15	2	0	20	·
Clc1ncnc2c1oc1ccccc12	-233	-4	-227	3	-18	-22	·
Cc1ccc(CCC(=O)Nc2ccc(C)c(C)c2)o1	-54	-5	-42	5	-1	-30	·
CCN(CC)CCN1CCN(c2cncc(-c3ccc4ccccc4c3)n2)CC1	-21	-8	71*	-12	-28	-12	90*
Cn1cccc1-c1cc(C(=O)N/N=C/c2cc(Br)ccc2O)[nH]n1	3	4	58*	7	-21	15	62*
CC1(C(=O)Nc2ccc(Cl)cc2)Cc2c(-c3ccc(C(N)=O)cc3)ccnc2O1 (configuration not stated)	28	-44	29	-10	-81	-11	·
COc1ccc(/C=C/C(=O)O/N=C(\N)c2ccccn2)cc1OC	-285	4	-240	-17	12	-12	·
N/C(=N\OC(=O)c1ccc(Cl)cc1Cl)c1ccccn1	39	-12	68*	-68*	100*	80*	12
O=[N+]([O-])CC1(n2nc3ccccc3n2)CCCCC1	7	46	67*	-47	37	18	-2
O=S(=O)(NC1CC(NS(=O)(=O)OCC(Cl)(Cl)Cl)C2CCCCC12)OCC(Cl)(Cl)Cl (configuration not stated)	-32	32	57*	-1	5	8	93*
CN(C)C(=O)c1ccc(-n2cnc3ccccc3c2=O)cc1	-47	-12	-26	13	-8	-31	·
OCCNc1c2ccccc2nc2ccccc12	-7	-127	98*	7	-53	-67	95*
O=C(c1ccccc1NS(=O)(=O)c1ccc([N+](=O)[O-])cc1[N+](=O)[O-])N1O[C@@H]2C=C[C@H]1C2	-16	11	7	0	24	3	·
Cc1c(C(=O)N2CCN(c3ccc(F)cc3)CC2)sc2ncnc(N3CCN(c4ccccn4)CC3)c12	6	5	50*	-3	60*	53*	87*
Cc1cccc(-c2onc3ccc(C(=O)/C=C/N(C)C)cc23)c1	-15	11	-14	10	21	-23	·
Cc1ccc(Oc2ccc(NC(=O)Cn3ccsc3=N)cc2)cc1	14	4	53*	-6	17	-39	21
COc1ccc(F)cc1CN1CCN(C(=O)c2ccc(S(=O)(=O)N3CCCCCC3)cc2)CC1	7	24	12	-11	-11	-2	·
Nc1cc2c(cc1Cl)-c1ccc([N+](=O)[O-])cc1C2=NO	-70	-59	16	5	24	4	·
CC1(Cc2cc(Cl)ccc2C(F)(F)F)C(=O)Nc2ccc(S(=O)(=O)NC3CCCCC3)cc21 (configuration not stated)	14	5	32	7	22	29	·
SMILES	HIF-2a inh	CF NFkB inh	Peg3 prom inh-1	KKLEB tox	TWEAK Fn14 block	TROY signal inh	Peg3 prom inh-2
S=C(NCCCc1cnc[nH]1)NCCCN(Cc1ccccc1)c1ccc(Br)cn1	3	14	46	-5	-28	4	·
COc1ccccc1NC(=O)C(C)N1C(=O)C2CCCCC2C1=O (configuration not stated)	10	-8	2	14	16	-3	·
CCCc1ccc(C(=O)O/N=C(\N)c2ccccn2)cc1	63*	7	108*	-43	99*	83*	97*
CN(C)CCCN(C(=O)c1ccc(C(=O)c2ccccc2)cc1)c1nc2cc3c(cc2s1)OCO3	-4	11	86*	-7	-24	9	90*
CC[C@@]1(C(=O)OC)N[C@H](CN(C)C(=O)c2ccc(F)cc2)[C@@H]2C(=O)N(C)C(=O)[C@@H]21	0	9	-12	-5	3	-14	·
O=C(Nc1nc2cc3c(cc2s1)OCCO3)C1=COCCO1	80*	-4	97*	-56*	104*	87*	82*
Cc1cc(C)c2nc(NNC(=O)c3ccc(S(=O)(=O)N4CCCCC4)cc3)sc2c1	-15	17	55*	-10	-23	-3	66*
COc1ccc(-c2c(-c3cc(OC)cc(OC)c3)n(C)c3ccc(-c4ccc(S(N)(=O)=O)cc4)cc23)cc1	20	39	53*	-13	-41	8	30
COc1ccc(N(CCCN2C(=O)c3cccc4cccc(c34)C2=O)C(=O)c2cccs2)cc1	9	-22	52*	-2	7	0	42*
NC1=NC[C@H](Cc2ccccc2)N1CCc1cc(C(F)(F)F)cc(C(F)(F)F)c1	4	-34	85*	4	-10	-4	53*
CCOCCCn1c(SCC(=O)Nc2ccccc2)nc2ccccc2c1=O	-3	-20	10	15	-7	19	·
